Experimental data from PubChem BioAssay (Tox21).
Inconclusive results are not listed. Where a call stands in place of a potency, no number is given. Values without a mark were called inactive. Calls of active or inactive are those of the source. Calls follow the shape of the dose curve; as a rule, active = well fitted activation curve with a large enough effect in the repeat runs; inconclusive = weak or mixed curves; inactive = flat fitted curve, though single readings scatter.

Experiment: Caspase-3/7 induction in HepG2 cells by small molecules, qHTS assay (AID 1346978); also: nearly all actives have a fitted effect of over 15% in size
Details: HepG2 caspase-3/7 activation, Caspase-Glo luminescence, 17 h; series mostly up to 92.4 µM
From the text: National Center for Advancing Translational Sciences [NCATS] NIH Chemical Genomics Center [NCGC] U.S. Environmental Protection Agency [EPA] National Institutes of Environmental Health Sciences [NIEHS] National Toxicology Program [NTP] Assay overview: Apoptosis is a process of programmed cell death and plays a central role in the development of multicellular organisms. It is a highly regulated process and induces cell death by activating caspases, which are the members of cysteine aspartic acid-specific protease (caspase) family. Caspases involved in apoptosis are classified by their mechanism of action as initiator caspases (caspase-2, -8, -9 and -10) and executioner caspases (caspase-3, -6, and -7). Inhibition of apoptosis results in number of cancers, autoimmune diseases, inflammatory diseases and viral infection. To identify small molecule compounds that induce apoptosis, a homogeneous, luminescent Caspase-Glo 3/7 assay was used. Wild type HepG2 cells were used to screen Tox21 libraries for identifying caspase-3/7 activity inducers.
Assay Protocol Summary: HepG2 cells were dispensed at 2,000 per well in 5uL of culture medium into white solid bottom 1536-well plates (Corning Life Sciences, Corning, NY) using a Multidrop Combi (Thermo Scientific, Waltham, MA) dispenser. The assay plates were incubated at 37 C and 5% CO2 for 5hr, and then 23nL of compounds dissolved in DMSO and positive control were transferred using a Pintool station (Wako, San Diego, CA). The assay plates were incubated at 37C and 5% CO2 for 17hr. For caspase-3/7 activity read, 4uL of Caspase-Glo 3/7 reagent (Promega Corporation, Madison, WI) was added to each well of the assay plates using Flying Reagent Dispenser (FRD, Aurora Discovery, San Diego, CA) and incubated the assay plates at room temperature for 30min. The luminescence signal was quantified using a ViewLux plate reader (Perkin Elmer, Shelton, CT).

| Structure (SMILES) | Potency | caspase activation |
| --- | --- | --- |
| O=C(O)c1ccc(=O)[nH]c1 | inactive | – |
| CN(C)c1ccc(N=O)cc1 | inactive | – |
| CCCCC(CC)COC(=O)c1c(Br)c(Br)c(Br)c(Br)c1C(=O)OCC(CC)CCCC (stereo not given) | inactive | – |
| Cc1ccccc1 | inactive | – |
| O=C(NC(=O)c1cc(F)c(F)cc1Cl)Nc1cc(F)ccc1N1CCC(C(=O)O)CC1 | inactive | – |
| CCCCCCCCCCCCN=C(N)N | – | -1.34% [at 3.27 µM] |
| Nc1c(Br)cc(Br)c2c1C(=O)c1ccccc1C2=O | – | 0.187% [at 19 µM] |
| Nc1cc(Cl)cc(C(=O)O)c1Cl | inactive | – |
| OCCSSCCO | inactive | – |
| C=CC(C)(CCC=C(C)C)OC(=O)c1ccccc1N (stereo not given) | inactive | – |
| O=CC=O | inactive | – |
| CC(C)(C)N(NC(=O)c1ccc(Cl)cc1)C(=O)c1ccccc1 | inactive | – |
| CN(C)N | inactive | – |
| NNCCO | inactive | – |
| C[CH2][Hg][S]c1ccccc1C(=O)O | inactive | – |
| CCOC(=O)c1cn2nc(OP(=S)(OCC)OCC)cc2nc1C | inactive | – |
| O=C(N[C@H]1CN2CCC1CC2)c1ccc2c(c1)OCCO2 | inactive | – |
| C=CCc1ccccc1O | inactive | – |
| CC(O)CN1CCN(CC(=O)[O-])CCN(CC(=O)[O-])CCN(CC(=O)[O-])CC1.[Gd+3] (stereo not given) | inactive | – |
| Clc1ccccc1 | inactive | – |

| Structure (SMILES) | Potency | caspase activation |
| --- | --- | --- |
| CC(C)(C)OOC(C)(C)CCC(C)(C)OOC(C)(C)C | inactive | – |
| Cc1nc2ccccc2c(=O)n1-c1ccccc1Cl | inactive | – |
| CC(Cl)C(=O)O (stereo not given) | inactive | – |
| O=C([O-])c1ccccn1.O=C([O-])c1ccccn1.O=C([O-])c1ccccn1.[Cr+3] | inactive | – |
| COC1CC(=C(c2cccs2)c2cccs2)C[N+](C)(C)C1 (stereo not given) | inactive | – |
| c1ccc2sc(SNC3CCCCC3)nc2c1 | inactive | – |
| CCCCNC(=O)OCC#CI | inactive | – |
| C=CCc1ccc(OC(=O)Cc2ccccc2)c(OC)c1 | inactive | – |
| NC(=O)CF | inactive | – |
| CCCC(C)(COC(N)=O)COC(=O)NC(C)C (stereo not given) | inactive | – |
| CCOP(=S)(OCC)SCSc1cc(Cl)ccc1Cl | inactive | – |
| CCOP(=S)(S)OCC | inactive | – |
| CN1CC[C@]23c4c5ccc(O)c4O[C@H]2[C@@H](O)C=C[C@H]3[C@H]1C5 | inactive | – |
| O=C(O)CCCOc1ccc(Cl)cc1Cl | inactive | – |
| C=C(C)C(=O)OCCCCOC(=O)C(=C)C | inactive | – |
| CC(C)c1ccc(NC(=O)N(C)C)cc1 | inactive | – |
| CCCCCBr | inactive | – |
| O=C=NC1CCCCC1 | inactive | – |
| CCCCCCCCP(=O)(O)O | inactive | – |
| Clc1ccc(Cl)c(Cl)c1 | inactive | – |
